Results published in article PMC8338941.

Biological target: Large ribosomal subunit protein eL13A (UniProt Q12690)
Experiment: cross-link between two proteins; cross-linking mass spectrometry

Large ribosomal subunit protein eL13A, sequence (Q12690 whole entry): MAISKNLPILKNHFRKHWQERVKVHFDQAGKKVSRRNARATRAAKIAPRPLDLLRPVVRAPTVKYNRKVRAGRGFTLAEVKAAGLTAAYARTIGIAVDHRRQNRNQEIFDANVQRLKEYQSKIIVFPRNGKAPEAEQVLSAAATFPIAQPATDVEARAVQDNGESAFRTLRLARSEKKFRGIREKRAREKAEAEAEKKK

Large ribosomal subunit protein uL29A, P0CX84
listed as a hit: yes

Large ribosomal subunit protein eL36B, O14455
listed as a hit: yes
